Measured values reported in PubChem BioAssay (EPA / NIEHS).
Several values for one entry are separate records, joined by “and”; a condition that tells them apart may be missing. Equal entries are not always repeated. Records with an inconclusive call do not appear. A structure can be active in one record and inactive in another. Activity calls are given as the source filed them. How the source made its calls, unless noted: active means hit-call score of the fitted dose curve at least 0.9, where 1 is the maximum; inconclusive means response in the unintended direction; inactive means score below 0.9.

Columns and labels:
[1] = read-out: Thyroid Hormone Responsive (THRSP), THRSP (gene 7069); test: LTEA_HepaRG_THRSP: Life Technologies and Expression Analysis (LTEA) Assay for Thyroid Hormone Responsive (THRSP) using HepaRG (AID 2283536; active means hit-call score of the fitted dose curve at least 0.9, where 1 is the maximum; inactive means score below 0.9); conditions: mRNA level, 48 h; actives raise or lower the signal
Procedure, shortened: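 THRSP transcript quantified by Fluidigm qRT-PCR against three housekeeping genes after 48 h chemical exposure of HepaRG cells in serum-free induction medium; eight-point half-log series, top 100 uM, 0.5% DMSO vehicle, duplicate wells.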

[2] = read-out: Cellular tumor antigen p53 (Homo sapiens) (UniProt P04637); test: LTEA_HepaRG_TP53: Life Technologies and Expression Analysis (LTEA) Assay for Tumor Protein P53 (TP53) using HepaRG (AID 2283537; active means hit-call score of the fitted dose curve at least 0.9, where 1 is the maximum; inactive means score below 0.9); conditions: mRNA level, 48 h; actives raise or lower the signal
Procedure, shortened: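 Read-out is TP53 transcript level by microfluidic qRT-PCR, normalised to three housekeeping genes and fitted bidirectionally against DMSO. Human HepaRG cells received compounds for 48 h, highest concentration 100 uM.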

[3] = read-out: UDP glucuronosyltransferase (UGT1A1), UGT1A1 (gene 54658); test: LTEA_HepaRG_UGT1A1: Life Technologies and Expression Analysis (LTEA) Assay for UDP glucuronosyltransferase (UGT1A1) using HepaRG (AID 2283538; active means hit-call score of the fitted dose curve at least 0.9, where 1 is the maximum; inactive means score below 0.9); conditions: mRNA level, 48 h; actives raise or lower the signal
Procedure, shortened: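 mRNA induction or loss of UGT1A1, by TaqMan qRT-PCR, in duplicate HepaRG wells after 48 h exposure to half-log dilutions topping at 100 uM; DMSO (0.5%) served as baseline.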

[4] = read-out: UDP glucuronosyltransferase (UGT1A6), UGT1A6 (gene 54578); test: LTEA_HepaRG_UGT1A6: Life Technologies and Expression Analysis (LTEA) Assay for UDP glucuronosyltransferase (UGT1A6) using HepaRG (AID 2283539; active means hit-call score of the fitted dose curve at least 0.9, where 1 is the maximum; inactive means score below 0.9); conditions: mRNA level, 48 h; actives raise or lower the signal
Procedure, shortened: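 HepaRG, 48 h post-plating switch to serum-free induction medium; chemical 48 h, 100 uM top, half-log x8, duplicate, 0.5% DMSO. Phenobarbital 1mM induction control. UGT1A6 mRNA by TaqMan qRT-PCR; gain/loss fit vs DMSO.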

[5] = read-out: X-box binding protein 1 (XBP1), XBP1 (gene 7494); test: LTEA_HepaRG_XBP1: Life Technologies and Expression Analysis (LTEA) Assay for X-box binding protein 1 (XBP1) using HepaRG (AID 2283540; active means hit-call score of the fitted dose curve at least 0.9, where 1 is the maximum; inactive means score below 0.9); conditions: mRNA level, 48 h; actives raise or lower the signal
Procedure, shortened: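 Transcript levels of XBP1, measured by qRT-PCR and normalised to three housekeeping genes, were fitted bidirectionally relative to 0.5% DMSO controls. Human HepaRG cells received eight-point half-log dilutions from 100 uM for 48 h.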

[6] = LTEA_HepaRG_LDH_cytotoxicity: Cytotoxicity Assessment in the Life Technologies and Expression Analysis (LTEA) Assay (AID 2283563);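 on AC50: LDH activity released into spent culture medium as a marker of cell death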
Procedure, shortened: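 Cells were thawed and plated for 48 h. Medium was then replaced with serum-free induction medium. Chemicals (8 half-log points, maximum 100 uM, 0.5% DMSO) were added in duplicate for 48 h, after which spent medium was assayed for LDH.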

[7] = ATG_XTT_Cytotoxicity: Cytotoxicity Assessment in the Attagene TRANS-FACTORIAL HepG2 Assay (AID 2283584);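 on AC50: cells exposed to compound for 24 h before reading; active means loss of viability signal versus DMSO baseline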
Procedure, shortened: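 Cells: human HepG2, transiently transfected with MRTU reporter constructs. Exposure 24 h. Readout: XTT, cell number. Baseline/neg ctrl DMSO; loss-of-signal scored.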

[8] = TOX21_p53_BLA_p2_viability: Viability Assessment in the Tox21 HCT-116 p53 Agonism Beta-lactamase Assay, Phase 2 (AID 2283591);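 further: compound exposure lasted 16 h at 37 °C; actives lower the ATP signal meaning cytotoxicity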
Procedure, shortened: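 Cytotoxicity readout: CellTiter-Glo ATP luminescence, 30 min at room temperature, after the beta-lactamase read. Cells were HCT116 exposed 16 h at 37C to compounds pin-transferred at 217-fold dilution from DMSO stocks.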

[9] = target: Cellular tumor antigen p53 (Homo sapiens) (UniProt P04637); test: TOX21_p53_BLA_p2_ratio: Tox21 HCT-116 p53 Agonism Beta-lactamase Assay, Ratio, Phase 2 (AID 2283592)
Chain of Cellular tumor antigen p53 (Homo sapiens) (P04637 whole entry, looked up): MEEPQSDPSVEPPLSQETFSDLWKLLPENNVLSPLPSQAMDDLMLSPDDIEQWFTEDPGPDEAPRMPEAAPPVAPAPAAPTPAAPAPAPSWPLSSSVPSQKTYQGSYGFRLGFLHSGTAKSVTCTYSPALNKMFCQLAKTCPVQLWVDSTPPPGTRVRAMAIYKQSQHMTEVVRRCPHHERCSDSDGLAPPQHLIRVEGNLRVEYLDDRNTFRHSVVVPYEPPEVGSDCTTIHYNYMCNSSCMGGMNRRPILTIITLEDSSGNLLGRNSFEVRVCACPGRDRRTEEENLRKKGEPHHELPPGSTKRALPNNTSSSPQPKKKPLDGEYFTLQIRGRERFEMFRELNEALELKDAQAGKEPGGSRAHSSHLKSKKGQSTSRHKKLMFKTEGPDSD
Procedure, shortened: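 Plated HCT116 p53-bla cells (4000/well) received compound after 5 h, then 16 h at 37C/5% CO2. CCF4-AM added, 2 h RT. Ratio of 460 to 530 nm emission taken as the p53 reporter signal.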

[10] = TOX21_p53_BLA_p3_viability: Viability Assessment in the Tox21 HCT-116 p53 Agonism Beta-lactamase Assay, Phase 3 (AID 2283593);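 further: cells exposed to compound for 16 h before reading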
Procedure, shortened: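 Cellular ATP was quantified by CellTiter-Glo luminescence, read after 30 min at room temperature. Beforehand, HCT116 cells (4000/well) received compound 5 h post-seeding, 217-fold diluted from DMSO, then incubated 16 h at 37C.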

Measured: AC50

Oc1c(Cl)c(Cl)c(Cl)c(Cl)c1Cl
inactive: [7] | [8] | [10]
active: [1] 3.94 µM | [2] 6.71 µM | [3] 3.76 µM | [4] 6.77 µM | [5] 6.22 µM | [6] 6.81 µM | [9] 8.58 µM and 1.98 µM

CC(C)C(=O)OCC(C)(C)C(OC(=O)C(C)C)C(C)C (stereo not given)
active: [10] 46.4 µM
not listed: [5] | [8]
inactive: all other assays above

Clc1ccc(C(Cl)(Cl)Cl)cc1
not listed: [5]
inactive: all other assays above

O=C(O)C(F)(F)C(F)(F)C(F)(F)C(F)(F)C(F)(F)C(F)(F)C(F)(F)C(F)(F)F
active: [2] 60.4 µM | [3] 85.4 µM | [4] 82.9 µM | [6] 78.6 µM | [8] 85.3 µM | [10] 56.9 µM
inactive: [7] | [9]

Clc1ccc(Cl)cc1
not listed: [1] | [5]
inactive: all other assays above

CCC(C)(CC)c1cc(NC(=O)c2c(OC)cccc2OC)on1
active: [3] 2.8 µM
inactive: [4] | [6]

ClC1=C(Cl)[C@]2(Cl)[C@@H]3[C@@H]4C[C@@H]([C@H]5O[C@@H]45)[C@@H]3[C@@]1(Cl)C2(Cl)Cl
active: [3] 1.65 µM
not listed: [1] | [5] | [10]
inactive: all other assays above

CN(C)CCO
not listed: [1] | [5]
inactive: all other assays above

OCC(O)CO
inactive: [7] | [8] | [9] | [10]

Oc1ccc(C(c2ccc(O)cc2)(C(F)(F)F)C(F)(F)F)cc1
inactive: [7] | [8] | [9] | [10]
active: [2] 94.5 µM | [3] 87.5 µM | [4] 74.5 µM | [6] 77 µM | [7] 60.9 µM and 100 µM | [8] 65.1 µM | [9] 63 µM | [10] 82.1 µM

N#Cc1ccc(N(CC(N)=O)CC(F)(F)F)cc1C(F)(F)F
inactive: [2] | [4] | [6] | [8]
active: [3] 22.6 µM

Nc1ccc(-c2ccc(N)cc2)cc1
not listed: [1] | [7]
inactive: all other assays above

O=S(=O)(O)C(F)(F)C(F)(F)C(F)(F)C(F)(F)C(F)(F)C(F)(F)F
active: [3] 38.6 µM
not listed: [1] | [8]
inactive: all other assays above

CCCN(CCC)N=O
not listed: [1] | [5]
inactive: all other assays above

O=NN(c1ccccc1)c1ccccc1
inactive: [2] | [3] | [4] | [5] | [8] | [9]

Clc1ccc(C(c2ccccc2Cl)C(Cl)(Cl)Cl)cc1 (stereo not given)
inactive: [2] | [4] | [7]
active: [3] 0.818 µM | [6] 77.5 µM | [8] 32.5 µM and 55.2 µM | [9] 47.2 µM and 74.1 µM | [10] 26.1 µM and 68.2 µM

c1ccc(-c2ccccc2)cc1
not listed: [1] | [5] | [7]
inactive: all other assays above

CCCCCCCCOC(=O)c1ccccc1C(=O)OCCCCCCCC
not listed: [1] | [5]
inactive: all other assays above

Nn1cnnc1
not listed: [1] | [5]
inactive: all other assays above

CCC(C)c1cc([N+](=O)[O-])cc([N+](=O)[O-])c1O (stereo not given)
active: [2] 1.55 µM | [3] 1.83 µM | [4] 4.17 µM | [6] 3.73 µM | [9] 4.16 µM
inactive: [7] | [10]

Oc1ccc(Cl)cc1Cl
not listed: [1] | [7]
inactive: all other assays above

CC1=C2C[C@H]3[C@@H](CC=C4C[C@@H](O)CC[C@@]43C)[C@@H]2CC[C@]12O[C@@H]1C[C@H](C)CN[C@H]1[C@H]2C
not listed: [1] | [5] | [9]
inactive: all other assays above

C1CC2OC2CC1C1CO1 (stereo not given)
not listed: [1] | [5] | [10]
inactive: all other assays above

CCNc1nc(NC(C)C)nc(SC)n1
inactive: [4] | [6]

Cc1cccc([N+](=O)[O-])c1
not listed: [1] | [5]
inactive: all other assays above

Cc1cc(O)ccc1Cl
not listed: [1] | [5]
inactive: all other assays above

CC#Cc1cc(C)nc(Nc2ccccc2)n1
active: [3] 8.68 µM | [6] 59.9 µM
not listed: [1] | [7]
inactive: all other assays above

O=S(=O)(O)C(F)(F)C(F)(F)C(F)(F)C(F)(F)F
not listed: [1] | [5]
inactive: all other assays above

Cc1ccccc1O
not listed: [1] | [5] | [10]
inactive: all other assays above

CC(c1ccc(O)cc1)(c1ccc(O)cc1)c1ccc(O)cc1
active: [2] 93.9 µM | [3] 68.9 µM | [4] 75.2 µM | [6] 76.5 µM | [8] 33.4 µM | [9] 62.8 µM
inactive: [7] | [10]

Cc1cc(-c2ccc(N)c(C)c2)ccc1N
active: [3] 26.7 µM | [9] 87.2 µM
inactive: [2] | [4] | [6] | [8] | [9]

ClC1=C(Cl)[C@]2(Cl)[C@@H]3[C@@H](Cl)[C@H]4O[C@H]4[C@@H]3C1(Cl)C2(Cl)Cl
active: [3] 2.1 µM | [8] 76.7 µM
not listed: [1] | [5]
inactive: all other assays above

Sc1ccccc1
inactive: [7]

CCCCCCCCCc1ccc(O)cc1
active: [3] 32.5 µM | [7] 151 µM
inactive: [2] | [4] | [6] | [7] | [8] | [9] | [10]

O=C(O)C(F)(F)C(F)(F)C(F)(F)C(F)(F)C(F)(F)F
inactive: [2] | [3] | [4] | [5] | [6] | [9]

Cc1ccccc1[N+](=O)[O-]
not listed: [1] | [5]
inactive: all other assays above
